Hits are enriched below; roughly 11% of the tested compounds scored in any of these assays.
AMA1-RON2 inh = inhibitors of Plasmodium falciparum AMA1-RON2 interaction. Potency, µM (doses to about 58.2 µM), actives largely listed as inhibitors. AlphaScreen AMA1-biotinylated RON2 peptide binding. 360,000 tested, 0.2% active; further: nearly all actives have a fitted effect of over 45% in size
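AMA1 (3D7) with his tag at 25 nM final met compounds first, then biotinylated RON2 peptide at 25 nM; detection used donor plus acceptor beads, 10 µg/mL apiece, read by AlphaScreen after 30 min at room temperature.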
HCV inh = blocks hepatitis C virus | Huh7.5.1 HCVcc-Cre infection, luciferase reporter, 44 h | Potency, µM (highest dose often 41.8 µM), usual class: inhibitors | 340,000 tested, 3.4% active
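Infectious HCVcc-Cre (~0.5 moi) was added to cells just after compound, with cells seeded 4 h earlier at 1,000 per well. Luciferase activity after 44 h culture reported infection; substrate was incubated 15 min at room temperature before reading.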
AmpC no deterg = inhibitors of E. coli AmpC beta-lactamase without detergent; 330,000 tested, 0.52% active; Potency, µM (doses to about 57.1 µM), most hits filed as inhibitors; AID 485341; AmpC nitrocefin hydrolysis, absorbance 480 nm, 0.0001% Triton; further: nearly all actives have a fitted effect of over 20% in size
Target sequence (P00811 whole entry, looked up): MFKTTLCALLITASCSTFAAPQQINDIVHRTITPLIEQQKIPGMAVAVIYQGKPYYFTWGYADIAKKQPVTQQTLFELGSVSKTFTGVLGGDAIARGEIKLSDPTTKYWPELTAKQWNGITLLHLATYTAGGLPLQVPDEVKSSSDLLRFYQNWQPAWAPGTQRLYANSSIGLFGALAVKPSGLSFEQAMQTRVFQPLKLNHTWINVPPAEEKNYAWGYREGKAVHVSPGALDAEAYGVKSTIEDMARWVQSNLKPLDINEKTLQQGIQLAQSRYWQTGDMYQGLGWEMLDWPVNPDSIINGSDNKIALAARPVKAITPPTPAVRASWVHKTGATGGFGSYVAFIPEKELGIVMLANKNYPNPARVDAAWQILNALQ
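20 mM phosphate pH 7.0 + 0.01% (detergent screen) or 0.0001% Triton X-100; 5.3 nM AmpC reagent; cpd preinc 15 min RT; nitrocefin (800 uM stock) to start; A480 q20 s × 4 min; Activity was normalised to no-enzyme and no-compound control wells.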
AmpC detergent = blocks E. coli AmpC beta-lactamase in detergent assay. AmpC hydrolysis of nitrocefin, absorbance 480 nm, 0.01% Triton. Potency, µM (doses to about 114 µM), usual class: inhibitors. P00811. AID 485294. 370,000 tested, 0.041% active; further: nearly all actives have a fitted effect of over 25% in size
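20 mM phosphate pH 7.0 + 0.01% (detergent screen) or 0.0001% Triton X-100; 5.3 nM AmpC reagent; cpd preinc 15 min RT; nitrocefin (800 uM stock) to start; A480 q20 s × 4 min; Activity was normalised to no-enzyme and no-compound control wells.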
Pf growth 48h = inhibits P. falciparum growth in the first generation, 48 h. P. falciparum luciferase growth in erythrocytes, 48 h. 310,000 tested, 5.9% active. AID 504832. Potency, µM (top dose mostly 28.7 µM), hits mostly inhibitors
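Luciferase-expressing P. falciparum in infected erythrocytes (2% hematocrit, 0.1% parasitemia final) in RPMI 1640/0.5% Albumax were exposed to compound for 48 hours at 37 C, 5% CO2; growth read as luminescence.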
Pf growth 96h = P. falciparum growth inhibition at 96 hour, primary screen for plastid delayed-death inhibitors; AID 504834; P. falciparum luciferase reporter growth, 96 h; 320,000 tested, 6.9% active; Potency, µM (highest dose often 28.7 µM), actives largely listed as inhibitors
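Cell-based qHTS: luciferase-tagged P. falciparum in erythrocytes (2% hematocrit, 0.05% parasitemia final) incubated with compounds for 96 hours, 37 C, 5% CO2; luciferase detection reagent then added and luminescence measured.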
Numbers stand for hits; n = inactive; u = inconclusive; x = not tested or not shown; [ ] = another dose, or the depositor's remark. The call rests on the fitted dose curve; in most records, active means well fitted curve in the direction sought with a large enough effect; inconclusive means small, poorly fitted or top-dose-only effect, or another doubt; inactive means no such curve, though single readings can be large; an effect the other way counts as inactive or inconclusive.

SMILES | AMA1-RON2 inh | HCV inh | AmpC no deterg | AmpC detergent | Pf growth 48h | Pf growth 96h
O=Cc1ccc(O)c2ncccc12 | n | u | n | n | 6.6µM | u
O=c1c2ccccc2nc(COc2ccccc2)n1/N=C/c1ccc(O)c(O)c1 | n | u | 3.55µM | n | u | u
Cc1ccc(CNC(=O)CN2C(=O)CCc3cc(S(=O)(=O)N4CCCCC4)ccc32)cc1 | x | x | x | n | x | x
CCN1C(=O)[C@@H]2[C@@H](c3ccc(-c4ccc5c(c4)OCO5)c(OC)c3)N3CCC[C@@]3(C(=O)OC)[C@@H]2C1=O | n | n | n | n | u | u
Cc1ccc(NC(=O)c2ccc(C)cc2)cc1 | n | n | n | n | n | n
Cc1cc(=O)n2[nH]c(NC(=O)c3cccc(Cl)c3)nc2n1 | x | x | x | n | x | x
COc1cccc(Cn2cccc(NC(=O)Nc3cccc(C#N)c3)c2=O)c1 | n | u | n | n | u | n
Cc1cn2c(-c3ccc(Cl)cc3)nnc2s1 | n | 10µM | 20µM | n | u | n
CN(Cc1nc(-c2cccnc2)no1)S(=O)(=O)c1ccc(Br)cc1 | n | n | n | n | n | 8.3µM
COc1cc(OC)c2c(-c3ccccc3)cc(=O)oc2c1C(CCN1CCCC(C)C1)c1ccc(N(C)C)cc1 (configuration not stated) | 16µM | n | n | n | u | u
CC1CCN(c2c(NCc3ccc(C(=O)NCCc4ccc(Cl)cc4)cc3)c(=O)c2=O)CC1 | n | n | n | n | u | 8.3µM
CN1/C(=C\C(=O)COC(=O)c2nccnc2N)C(C)(C)c2ccccc21 | n | n | n | n | u | n
CC1Sc2ccc(C(=O)Nc3ccc(S(=O)(=O)N(C)C)cc3)cc2NC1=O (configuration not stated) | n | u | u | n | u | u
CCOC(=O)Cn1c(=O)n(C2CCCCC2)c2nc(-c3ccccc3Cl)nc(C(N)=O)c21 | x | x | x | n | x | x
O=c1cc2c(nn1Cc1c(Cl)cccc1Cl)-c1ccccc1CC2 | n | 25µM | n | n | x | 5.2µM
Cc1nnc2c3ccccc3c(-c3ccc(O)cc3)nn12 | n | n | n | u | x | n
CCOc1ccc(CCNC(=O)CCCc2nnc3n(CC(C)C)c(=O)c4sccc4n23)cc1 | x | x | x | n | x | x
COC(=O)c1c(C(=O)OC)c(-c2cccc(Cl)c2)n2c1CS(=O)(=O)C2 | n | n | n | n | n | n
COc1ccc(S(=O)(=O)Nc2ccccc2N2CCOCC2)cc1[N+](=O)[O-] | n | u | n | n | 13µM | n
CCC(=O)Nc1ccc(Nc2nc(C)c([N+](=O)[O-])c(Nc3ccc(NC(=O)CC)cc3)n2)cc1 | n[2.32 µM] | 10µM | n | n | u | n
Cc1nc(-c2ccc(F)cc2)c(CC(=O)N(C)CC(=O)Nc2ccc(Br)cc2C)s1 | n | u | n | n | 5.22µM | u
Cc1ccc(CN2CCc3nc(SCC(=O)Nc4cccc(C)c4C)[nH]c(=O)c3C2)cc1 | x | x | x | n | x | x
O=C(CCl)N(C/C=C/c1ccccc1)c1ccc2c(c1)OCCO2 | n | 2.24µM | n | n | u | u
CC(CN1CCN(CCOCCO)CC1)CN1c2ccccc2Sc2ccc(Cl)cc21 (configuration not stated) | n | x | x | x | x | x
COc1ccc(N(CC(=O)NC2CC3CCC2C3)S(=O)(=O)c2ccc(C)c([N+](=O)[O-])c2)cc1 (configuration not stated) | n | 2.8µM | n | n | u | n
SMILES | AMA1-RON2 inh | HCV inh | AmpC no deterg | AmpC detergent | Pf growth 48h | Pf growth 96h
CN1CC(=O)NC1=NC(=O)C12CC3CC(CC(C3)C1)C2 | n | n | n | u | u | 12µM
COc1cc(CCN2C(=O)c3cccc4cccc(c34)C2=O)c(S(=O)(=O)N2CCCCCC2)cc1OC | n | u | n | n | u | 2.3µM
CC(C)COC(=O)c1ccc(N)cc1 | x | x | x | x | n | n
CCN(CC(=O)Nc1c(F)cccc1F)C(=O)c1cc(-c2cccs2)nn1-c1ccccc1 | n | 14µM | n | n | u | n
COc1ccc(/C=C/c2nc(S(=O)(=O)c3ccccc3)c(NCCCN(C)C)o2)cc1OC | n | n | n | n | 11.7µM | u
Cc1cc(C)cc(NS(=O)(=O)c2ccc3c(c2)c(=O)n(C)c(=O)n3C)c1 | n | 6.31µM | n | n | 11.7µM | x
COc1cccc(N2CCN(c3ncnc4onc(-c5ccc(Cl)cc5)c34)CC2)c1 | x | x | x | n | x | x
CCc1cc(=O)oc2cc(C)c(CN3CCCC3)c(O)c12 | 12µM | u | 11µM | u | u | n
CCc1ccc(-n2cnc3cc(C(=O)NCc4ccc(C)cc4)ccc32)cc1 | x | x | x | n | x | x
Cc1nnc2c3ccccc3nc(N3CCN(c4cccc(Cl)c4)CC3)n12 | x | x | x | n | x | x
CCOc1ccc(NC(=S)NNC(=O)c2cc(Br)ccc2Cl)cc1 | n | n | n | n | n | n[5.75 µM]
CCCN(C(=O)COC(=O)CCOc1ccc(C)cc1)c1c(N)n(Cc2ccccc2)c(=O)[nH]c1=O | n | n | u | u | n | n
Cn1ncc2c(Nc3ccc(Cl)c(Cl)c3)ncnc21 | n | u | n | n | n | n
Cc1nc2ccc(NS(=O)(=O)c3ccc(F)c(C)c3)cc2[nH]1 | n | 7.08µM | n | n | n | n
Cc1ccc2[nH]c(CSc3ccccc3)cc(=O)c2c1 | n | u | n | n | u | 13µM
O=C(/C=C/c1ccc(F)cc1)Nc1nc2n(n1)C(c1ccc(Cl)cc1)C=C(c1ccccc1)N2 (configuration not stated) | x | x | x | n | x | x
CC1COCC(C)N1C1=C(Cl)C(=O)c2ccccc2C1=O (configuration not stated) | u | 11.2µM | x | x | x | x
COc1ccccc1N1CCN(C(=O)c2cc3c(=O)oc4ccccc4c3s2)CC1 | x | x | x | n | x | x
COc1ccc(-c2noc(C(C)NC(=O)c3ccco3)n2)cc1 (configuration not stated) | x | x | x | n | x | x
COCCOC(=O)C1=C(C)NC(=O)NC1c1cn(-c2ccccc2)nc1-c1cccs1 (configuration not stated) | n | n | n | n | n | n
CCOc1ccc(S(=O)(=O)N2CCOCC2)cc1NC(=O)CN1C(=O)NC2(CCCCC2)C1=O | n | n | n | n | n | n
CCCN(CC1CC1)C(=S)NC(=O)c1ccccc1C | n | x | x | x | x | x
O=C(c1cnc(N2CCN(c3ncccn3)CC2)c2ccccc12)N1CCN(c2ncccn2)CC1 | n | 11.2µM | n | n | u | u
OCCCNc1nc(-c2ccc(Cl)cc2)nc2ccccc12 | n | 13µM | n | u | n | u
O=C(O)c1ccccc1-c1c2cc(I)c(=O)c(I)c-2oc2c(I)c(O)c(I)cc12 | 7.94µM | n | x | x | x | x

Bioassay records deposited in PubChem by National Center for Advancing Translational Sciences (NCATS).
